MBD2 inh = MBD2-methylated oligo binding inhibition | TR-FRET, MBD2 binding to methylated oligonucleotide | hit rate 0.31% among 370,000 | inhibition, % at 4.4 µM | AID 686964; in the data active = inhibition above about 13%
LEDGF integ inh = blocks HIV-1 LEDGF/p75-dependent DNA integration | TR-FRET IN-LEDGF/p75 DNA integration, Eu/Cy5 | inhibition, % at 3.7 µM | hit rate 0.64% among 370,000 | AID 743269;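 active = inhibition above the screen-wide mean plus 3 SD, cut at about 13% in these data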;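 also: signal is the Cy5 over europium emission ratio at 671 and 618 nm; 0% = plate median of compound wells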
UHRF1 MBD2 ctr = UHRF1 methyl-DNA binding inhibition; inhibition, % at 4.4 µM; UHRF1 binding to methylated oligo, TR-FRET; hit rate 0.75% among 370,000; in the data active = inhibition above about 21%;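 also: UHRF1 SRA domain binding a hemimethylated CpG hairpin DNA probe; 0% = median of test compound wells and 100% = reference inhibitor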
Target sequence (Q96T88 whole entry, looked up, the tested form may be a part): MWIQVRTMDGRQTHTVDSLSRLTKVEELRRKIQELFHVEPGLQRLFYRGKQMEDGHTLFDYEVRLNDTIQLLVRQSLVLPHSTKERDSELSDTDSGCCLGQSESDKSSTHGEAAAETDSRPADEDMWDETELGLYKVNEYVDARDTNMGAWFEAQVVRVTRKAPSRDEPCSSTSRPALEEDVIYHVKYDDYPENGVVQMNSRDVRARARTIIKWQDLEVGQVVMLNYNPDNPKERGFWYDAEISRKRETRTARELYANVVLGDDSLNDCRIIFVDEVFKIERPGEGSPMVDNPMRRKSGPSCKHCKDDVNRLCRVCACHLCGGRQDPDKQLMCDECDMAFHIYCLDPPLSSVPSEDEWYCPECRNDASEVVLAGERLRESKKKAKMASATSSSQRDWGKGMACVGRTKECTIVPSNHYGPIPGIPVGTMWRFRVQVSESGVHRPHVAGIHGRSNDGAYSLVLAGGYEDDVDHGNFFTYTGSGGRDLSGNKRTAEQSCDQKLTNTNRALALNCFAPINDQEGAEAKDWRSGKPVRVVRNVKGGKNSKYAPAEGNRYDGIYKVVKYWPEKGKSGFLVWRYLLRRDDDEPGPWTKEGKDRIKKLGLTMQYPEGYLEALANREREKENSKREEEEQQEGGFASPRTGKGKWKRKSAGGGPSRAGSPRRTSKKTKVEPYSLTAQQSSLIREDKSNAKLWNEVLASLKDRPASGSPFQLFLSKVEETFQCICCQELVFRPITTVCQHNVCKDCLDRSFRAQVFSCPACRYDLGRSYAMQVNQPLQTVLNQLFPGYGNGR
PRMT1 inh = inhibitors of human PRMT1; recombinant PRMT1, activity-based probe fluorescence polarization; hit rate 1.3% among 370,000; Q99873; AID 652257; inhibition, % at 2.79 µM;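 active = inhibition above about 21% made by adding two undisclosed values, limit read from the data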
An asterisk follows results filed as active. Only some compounds are listed: those with a hit (about 2.5% of all), similar ones and a draw of the others.

SMILES	MBD2 inh	LEDGF integ inh	UHRF1 MBD2 ctr	PRMT1 inh
CC1C(c2ccccc2)C(C#N)(C#N)C2(C#N)C(=O)NC1(N)C2C (stereo not given)	6.2	-2.0	23.2*	-0.8
COc1ccc(C(NC(=O)/C=C/c2ccco2)c2ccc(OC)c(OC)c2)cc1 (stereo not given)	-0.5	0.7	4.8	24.5*
CC(C)(CN1CCN(Cc2ccccc2)CC1)NS(=O)(=O)c1ccccc1	3.9	1.4	22.3*	-1.2
O=[N+]([O-])c1cc(Br)cc(/C=N/n2cnnc2)c1O	-12.3	1.3	39.9*	7.4
CC(C)N(CC#CCC(O)(c1ccccc1)C1CCCC1)CCO (stereo not given)	10.5	1.8	28.3*	3.4
COc1ccc(N2C(=O)CC(N3CCN(c4ccc(Cl)cc4)CC3)C2=O)cc1 (stereo not given)	-0.5	2.2	0.1	1.6
O=Cc1ccnc(-c2ccc(OC(=O)c3ccco3)cc2)n1	-1.3	0.5	-1.3	-2.4
O=C1NC(=O)C2(CCCc3ccc([N+](=O)[O-])cc32)N1 (stereo not given)	-2.5	2.0	-1.1	1.5
O=C(CCCCCNC(=O)c1ccccc1)N/N=C/c1ccc(O)cc1O	10.8	-4.5	20.9*	2.4
CC(C)(C)OC(=O)N1CCC(CNC(=O)c2ccc(F)cc2F)CC1	-5.8	2.7	22.9*	-5.1
COc1ccc(Cl)cc1NC(=O)CSc1nnc(CNC(=O)c2ccco2)o1	-0.1	-4.1	21.9*	0.5
CS(=O)(=O)N(CC(=O)NCCc1ccccc1)c1cccc([N+](=O)[O-])c1	1.5	4.3	-3.4	-0.5
CSC1=N/C(=C\c2ccccc2F)C(=O)S1	2.5	0.4	2.6	8.8
COC(=O)Cc1[nH]n(-c2nc3ccccc3s2)c(=O)c1C(C)=O	3.8	2.9	5.3	8.6
CC(=O)Nc1ccc(N2C(=O)CC(Sc3nc4ccccc4s3)C2=O)cc1 (stereo not given)	-3.2	0.7	2.9	16.4
COC(=O)c1c(Cl)c2n3ccccc3c(C)c(-c3ccccc3)c-2c1C(=O)OC	-0.8	4.1	4.8	33.6*
C[C@@H]1COC(=O)CCC/C=C\C[C@@H](CC(=O)N(CCO)Cc2ccccc2)C(=O)N1	4.2	2.0	5.2	-2.0
CN(C)C(=O)[C@H]1C[C@H]1[C@@H](O)[C@H](CO)NC(=O)[C@H](Cc1ccccc1)NC(=O)OC(C)(C)C	11.7	10.6	28.1*	2.6
Cc1ccc(S(=O)(=O)CCC(=O)OCC(=O)c2ccc(F)cc2)cc1	4.3	-7.4	2.3	1.7
O=C(COC(=O)c1ccccc1Nc1ccccc1)NCc1ccco1	-1.1	-2.9	20.9*	-1.5
CCS(=O)(=O)c1ncc(Cl)c(C(=O)Nc2ccc(C)cc2)n1	-3.9	1.9	1.7	3.0
O=C1c2cccc3c(O)ccc(c23)C(=O)N1Cc1ccccc1	-28.3	1.5	-52.2	173.7*
CN(C)c1oc(-c2ccc(Cl)cc2)nc1S(=O)(=O)c1ccccc1	10.1	1.5	25.4*	2.7
O=C(Nc1ccc(Cl)cc1)c1csc([C@@H]2O[C@H](CO)[C@@H](O)[C@H]2O)n1	-0.4	-1.6	0.7	-8.5
O=C(Nc1ccncc1)c1ccc2c(c1)C(=O)N(C1CCCCC1)C2=O	0.7	0.7	25.9*	2.7
SMILES	MBD2 inh	LEDGF integ inh	UHRF1 MBD2 ctr	PRMT1 inh
COc1cc(/C=C2/C(=O)c3cccc([N+](=O)[O-])c3C2=O)c(Br)cc1O	-3.5	3.8	-8.9	62.1*
CCN1CCN(C(=S)Nc2ccc(Cl)c(Cl)c2)CC1	3.7	0.4	-4.4	-2.0
CCCCN(C)CCCNC(=O)Cn1cc2c(n1)-c1c(oc(C(=O)N3CCCC3)c1C)CC2	2.2	-0.7	53.1*	-0.1
CCCOc1ccc(C(=O)N/N=C/c2ccc(-c3ccc(S(=O)(=O)Nc4ncccn4)cc3)o2)cc1	0.2	1.7	70.1*	3.5
CN(C)Cc1c(O)ccc2ccccc12	-4.3	-0.8	11.6	-1.0
Cc1ccc(NC(=O)C2CCN(C(=O)c3ccc(F)cc3)CC2)nc1	-2.1	-2.3	0.0	-0.5
Cc1ccc2c(c1)-c1c(cnn1CC(=O)NC(C)CCc1ccco1)CO2 (stereo not given)	2.6	6.9	1.2	23.3*
CCOC(=O)c1c(NC(=O)c2ccc(S(=O)(=O)N3CCOCC3)cc2)sc2c1CCN(C)C2	14.6*	0.1	17.2	-4.0
CC(C)[C@H](NC(=O)N1CCn2c1nc1ccccc12)C(=O)NCC1CCCO1 (stereo not given in full)	4.5	0.3	1.8	2.1
COc1cc(-c2nnc(SCc3cc(=O)oc4cc(O)c(O)cc34)o2)cc(OC)c1OC	28.9*	78.1*	51.5*	17.1
CCOC(=O)C1CCN(C(=O)c2ccc(N(C)S(C)(=O)=O)cc2)CC1	-3.4	-3.0	1.4	-1.6
NC(=O)c1nc(N2CCOCC2)nc(N2CCOCC2)n1	-1.8	1.2	37.1*	-3.1
O=[N+]([O-])c1cccc(/C=N/n2c(COc3ccccc3)n[nH]c2=S)c1	4.2	-0.2	0.3	10.6
CCCCc1cn([C@@H](CCCCN)C(=O)N2CCNCC2)nn1	6.5	1.6	24.3*	5.4
Cn1c(NC(=O)/C=C\c2ccccc2)cc(=O)n(C)c1=O	0.2	0.2	25.6*	2.5
O=S1(=O)C[C@H](N2CCC[C@@H]2CO)[C@@H](COCc2ccccc2)N1	-4.1	2.5	-1.4	1.3
CCCCc1c(-c2ccccc2OC)ncn1Cc1ccc(C(C)(C)C)cc1	-4.7	2.6	27.6*	5.8
O=[N+]([O-])c1ccc(Cl)c(NC2=NCCCCC2)c1	-9.2	1.2	1.5	-0.9
CC(C)C[C@H]1COc2cc(Br)ccc2S(=O)(=O)N1Cc1cn(Cc2ccco2)nn1	-3.8	1.6	-1.4	-4.3
O=C(COC(=O)c1cc(S(=O)(=O)N2CCOCC2)ccc1O)NCc1ccc2c(c1)OCO2	3.4	2.0	-3.1	-0.5
Cc1cc(C)nc(NS(=O)(=O)c2ccc(NC(=S)NC(=O)c3cccnc3)cc2)n1	0.7	-1.8	1.6	-2.7
Cc1nn(Cc2ccc(C(=O)NC(C)(C)C)o2)c(C)c1Br	-5.1	-3.2	4.3	23.9*
CCS(=O)(=O)NCC(c1cccnc1)N1CCN(c2ccccc2)CC1 (stereo not given)	-4.2	1.6	4.0	-0.1
CCOc1ccc(-n2ccnc(SCC(=O)NCCc3ccccc3)c2=O)cc1	-2.8	1.5	-3.4	15.4
O=C(CCN1CCCCC1)Nn1c(=S)[nH]c2ccccc2c1=O	1.5	4.8	0.2	24.2*
SMILES	MBD2 inh	LEDGF integ inh	UHRF1 MBD2 ctr	PRMT1 inh
O=C(Nc1cccc2ncccc12)c1ccc(-c2ccc(Br)cc2)o1	-3.2	2.9	-8.4	24.6*
O=C(NCCc1ccccn1)c1ccc2nc(Cc3ccccc3F)oc2c1	-0.8	-5.4	3.7	1.1
C[C@H]1CN([C@@H](C)CO)C(=O)CCCn2nncc2CO[C@@H]1CN(C)Cc1ccccc1	4.6	-0.5	34.5*	0.4
CCOC(=O)c1ccc(NC(=O)NC2CC3CCC(C2)N3Cc2nnnn2Cc2ccco2)cc1 (stereo not given)	3.4	5.4	4.9	23.3*
CCCC1=NN(C(=O)Cc2ccc(OC)cc2)C(O)(C(F)(F)F)C1 (stereo not given)	-1.7	4.4	3.8	1.9
C=CCn1c(SCC(=O)N2CCOCC2)nc2ccccc2c1=O	3.6	4.9	-0.8	0.8

Source: PubChem BioAssay
